Laboratory results taken from PubChem BioAssay AID720530 (The Scripps Research Institute Molecular Screening Center, 2013).
About 260 (26%) of roughly 1,000 compounds were called active. A selection follows. A number with no mark means an inactive call. Rule as the data show it: active = inhibition above about 21%; inactive = the rest.

The compounds below were run against E3 ubiquitin-protein ligase UHRF1 (Homo sapiens) (UniProt Q96T88) (assay: UHRF1 methylated DNA binding inhibitors, counter-screen for MBD2 inhibitor project, biochemical, TR-FRET, human UHRF1 (AID 720530;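 also: UHRF1 SRA domain binding a labeled hemimethylated CpG hairpin DNA; 0% = vehicle only and 100% = reference inhibitor with vehicle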)). Conditions: UHRF1 binding to methylated oligonucleotide, at 4.4 µM, hits give high values.
Chain of E3 ubiquitin-protein ligase UHRF1 (Homo sapiens) (Q96T88 whole entry, looked up, the tested form may be a part): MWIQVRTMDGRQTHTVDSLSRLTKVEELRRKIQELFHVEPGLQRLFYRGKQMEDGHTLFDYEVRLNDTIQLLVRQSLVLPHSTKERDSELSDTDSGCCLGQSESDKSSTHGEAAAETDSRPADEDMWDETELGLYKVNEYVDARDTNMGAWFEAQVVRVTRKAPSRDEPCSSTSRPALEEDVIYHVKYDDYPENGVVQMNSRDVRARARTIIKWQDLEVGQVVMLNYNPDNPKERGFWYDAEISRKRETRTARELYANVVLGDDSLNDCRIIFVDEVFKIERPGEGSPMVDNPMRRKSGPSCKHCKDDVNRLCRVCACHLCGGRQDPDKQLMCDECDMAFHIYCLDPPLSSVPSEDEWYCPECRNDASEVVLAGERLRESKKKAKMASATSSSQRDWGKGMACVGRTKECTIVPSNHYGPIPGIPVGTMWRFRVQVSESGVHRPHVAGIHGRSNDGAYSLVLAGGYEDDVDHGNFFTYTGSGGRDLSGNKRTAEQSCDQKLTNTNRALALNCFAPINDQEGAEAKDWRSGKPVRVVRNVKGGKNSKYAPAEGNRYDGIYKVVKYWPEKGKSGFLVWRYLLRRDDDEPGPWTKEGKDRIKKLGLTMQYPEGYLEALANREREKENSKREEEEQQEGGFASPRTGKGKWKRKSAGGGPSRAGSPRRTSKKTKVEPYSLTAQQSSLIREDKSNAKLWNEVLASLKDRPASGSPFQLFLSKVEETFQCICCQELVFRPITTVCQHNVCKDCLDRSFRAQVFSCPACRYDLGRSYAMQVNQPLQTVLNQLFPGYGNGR

| Compound | inhibition |
| --- | --- |
| c1ccc2cc3c(NCCN4CCOCC4)ccnc3cc2c1 | 21.8% (active) |
| CCN(CC)CCOc1ccc2c(c1)C(=NNC(=O)c1ccccn1)c1cc(OCCN(CC)CC)ccc1-2 | 108% (active) |
| CCOC(=O)CCP(=O)(O)C(O)(c1ccccc1)c1ccccc1 | 4.07% |
| COc1nc(N(C)C)nc(N2CC(=O)N(CCNS(=O)(=O)c3ccc(C)cc3)C2=N)n1 | 6.8% |
| O=C(CC1CCCCC1)Nc1c2c(nn1-c1ccc(F)cc1)CS(=O)(=O)C2 | 5.19% |
| O=C(c1n[nH]c2c1CCC2)N1CCCC(Nc2cccc(F)c2)C1 (centres undefined) | 6.16% |
| COC(=O)c1cn(C)c2ccc(S(=O)(=O)N3CC(C)CC(C)C3)cc2c1=O (centres undefined) | 14.2% |
| COc1ccc(OCc2cc(C(=O)NCC3(C)COC3)no2)c(Cl)c1 | 2.8% |
| Cc1c(NS(=O)(=O)c2cc(C(=O)NCCc3ccc(F)cc3)cc(Cl)c2Cl)c(=O)n(-c2ccccc2)n1C | 3.95% |
| Nc1ccccc1C(=O)NC1CCCCNC1=O (centres undefined) | 4.32% |
| Cc1ccccc1NC(=O)CN1C(=O)N/C(=C\c2cccn2-c2cccc(C(=O)O)c2)C1=O | 56.5% (active) |
| CN(C(=O)COC(=O)c1cc(-c2ccco2)nc2ccccc12)C1CCS(=O)(=O)C1 (centres undefined) | 35.3% (active) |
| COc1ccc(COC[C@H](CC(C)C)N2CCN(C(=O)c3cccc(C(F)(F)F)c3)CCC2=O)cc1 | 8.9% |
| COc1ccccc1C(=O)NNC(=O)CCN1C(=O)/C(=C\c2ccccc2)SC1=S | 7.6% |
| CNC(=O)C[C@H]1C(=O)N(c2ccc(OC)cc2)C[C@@H]1Cc1ccccc1 | 5.54% |
| CC(C)Oc1ccc(C2NC(=O)NC2=O)cc1 (centres undefined) | 6.8% |
| Cc1cccc(NC(=O)C[C@H]2CC[C@H]3[C@@H](COc4ccc(NC(=O)Nc5ccccc5)cc4C(=O)N3C)O2)c1 | 0.48% |
| Cc1ccc(C(=O)Nc2ccc3c(c2)OCO3)cc1S(=O)(=O)N1CCCCC1 | 4.99% |
| CCOc1ccc(S(=O)(=O)N2CCC(c3ccccc3)CC2)cc1C(=O)O | 0.13% |
| Cc1c(C=O)n(C)n(-c2ccccc2)c1=O | 0.66% |
| Cc1cc(C)c2nc3nc(C)cc(C)c3c(N)c2c1 | 46.3% (active) |
| CC(=O)c1ccccc1NC(=O)COC(=O)C1COc2ccccc2O1 (centres undefined) | 2.18% |
| COC(=O)c1c(NC(=O)c2ccc(S(=O)(=O)N3CCOCC3)cc2)sc2c1CCN(C(C)C)C2 | 29.1% (active) |
| C=CCN(C(=O)[C@@H](CCCC)[C@@H](O)c1ccc(Cl)cc1)c1ccccc1 | 6.35% |
